Most compounds without a hit are left out; they make up all but 5.9% or so of the library.
GLP1R ag = activates the human GLP-1 receptor; HEK293 GLP-1R CRE-luciferase, luminescence, 4-6 h; cells express a hypersensitive GLP-1R form; Potency, µM (top dose mostly 45.6 µM), inactives show at the top dose activation, usual class: activators; actives 0.007% (n = 380,000); AID 624172; note: % of control where 0% means no effect
Gal4-VP16 FLuc = inhibits Gal4-VP16 luciferase reporter, ROR gamma counter-screen; Drosophila S2 Gal4-VP16 UAS-luciferase, luminescence, 20 h; Potency, µM (doses to about 53.6 µM), without a hit: at the top dose activity, negative = inhibition, most hits filed as inhibitors; actives 3.5% (n = 310,000);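 note: Gal4-VP16 expression switched on by copper sulfate through the metallothionein promoter; % is set by controls: 0 for no effect and ±100 for the full control effect; nearly all actives have a fitted effect of over 50% in size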
HEK293 tox = cytotoxic in the GLP-1 receptor inverse agonist counter-screen; HEK293 cAMP-luciferase reporter cells, luminescence, 24 h; Potency, µM (titrated, usually from 38.3 µM), for the others: at the top dose activity change, negative = inhibition, hits mostly inhibitors; actives 0.13% (n = 410,000); AID 624418;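 note: loss of luciferase light is scored as toxicity; % is set by controls: 0 for no effect and ±100 for the full control effect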
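Seeding density was 200 cells/uL; after overnight-length (12 h) culture, 23 nL compounds went on for 24 h at 37 °C. Readout used a luciferase detection reagent, luminescence taken after 12 min at room temperature.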
RORgamma inh = inhibitors of mouse ROR gamma transcriptional activity; Potency, µM (series often up to 53.6 µM), for inactives: top-dose activity change, negative = inhibition, usual class: inhibitors; actives 5.4% (n = 310,000); Drosophila S2 Gal4-RORgamma UAS-luciferase reporter, 20 h; note: % is set by controls: 0 for no effect and ±100 for the full control effect; nearly all actives have a fitted effect of over 60% in size
Target sequence (P51450 whole entry, looked up, the tested form may be a part): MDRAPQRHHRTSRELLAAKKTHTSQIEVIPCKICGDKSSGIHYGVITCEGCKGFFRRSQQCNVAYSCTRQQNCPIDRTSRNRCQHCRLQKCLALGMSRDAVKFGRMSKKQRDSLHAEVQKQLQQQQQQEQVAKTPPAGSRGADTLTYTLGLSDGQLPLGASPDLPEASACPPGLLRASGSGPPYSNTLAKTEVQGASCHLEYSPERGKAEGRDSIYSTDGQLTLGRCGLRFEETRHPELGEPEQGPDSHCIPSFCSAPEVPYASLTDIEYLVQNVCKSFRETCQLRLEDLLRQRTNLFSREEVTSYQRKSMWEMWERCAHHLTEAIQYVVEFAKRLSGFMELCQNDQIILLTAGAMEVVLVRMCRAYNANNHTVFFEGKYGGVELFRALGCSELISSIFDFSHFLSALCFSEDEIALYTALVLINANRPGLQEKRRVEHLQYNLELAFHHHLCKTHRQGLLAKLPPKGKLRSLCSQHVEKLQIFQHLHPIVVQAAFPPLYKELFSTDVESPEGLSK
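A Gal4/UAS one-hybrid system in insect cells: metallothionein-promoter Gal4–ROR gamma fusion plus Photinus luciferase reporter. Copper sulfate 700 uM final, 20 hr ambient incubation, luminescent detection after 10 min with reagent.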
GLP-1R inv ag = acts as inverse agonist at human GLP-1 receptor; P43220; HEK293 GLP-1R CRE-luciferase, luminescence, 24 h; GLP-1R form is constitutively active; Potency, µM (highest dose often 38.3 µM), without a hit: at the top dose activity change, negative = inhibition, usual class: inhibitors; actives 1.6% (n = 410,000); AID 624417; note: % is set by controls: 0 for no effect and ±100 for the full control effect; nearly all actives have a fitted effect of over 55% in size
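Luminescence readout: a drop in cAMP-driven luciferase signal flags inverse agonism at a constitutively active GLP-1R stably expressed in HEK293. Compound exposure lasted 24 hr at 37 deg C, 5% CO2.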
An asterisk follows results filed as active; ? = inconclusive; . = no result given; ! = a repeat was not active; [ ] = remark or other dose. Calls come from the whole dose curve; as a rule, active = well fitted curve in the direction sought with a large enough effect; inconclusive = small, poorly fitted or top-dose-only effect, or another doubt; inactive = no such curve, though single readings can be large; an effect the other way counts as inactive or inconclusive. Potency is the fitted concentration of half-maximal effect.

SMILES	GLP1R ag	Gal4-VP16 FLuc	HEK293 tox	RORgamma inh	GLP-1R inv ag
O=C(CCNC(=O)c1ccccc1Cl)Nc1nc(-c2ccccc2Cl)cs1	1%	14%	-8%	?	7.9µM*
CN(C)c1ccc(C(C(=O)NC2CCCCC2)N(Cc2ccco2)C(=O)c2snc(C(N)=O)c2N)cc1 (stereo not drawn)	6%	3%	?	23%	2µM*
COc1ccc(S(=O)(=O)NCc2nc(-c3ccccc3)no2)cc1	.	.	4%	.	-14%
O=C1C=C(Nc2ccccc2C(=O)O)c2ccccc2C1=O	-6%	2%	?	-42%	54%
N#Cc1cccc(-c2cncnc2NCc2cccs2)c1	.	0%	.	19%	.
NS(=O)(=O)c1ccc(N=Nc2c(O)ccc3ccccc23)cc1	0%	-12%	-4%[7.66 µM]	28%	34%[7.66 µM]
CCOc1ccc(/C=N/Nc2nc(C)cs2)c(O)c1	-7%	2.2µM*	3.2µM*	1.4µM*	4µM*
Cc1ccc(Cl)cc1-n1ncc2c(NNC(=O)c3ccco3)ncnc21	6%	-2%	-23%	?	8%
CCCc1nc2ccccc2c(=O)n1/N=C/c1ccc(O)cc1O	0%	20µM*	-14%	?	3%
Cc1c(/C=N\NC(=O)c2ccc([N+](=O)[O-])cc2)cnn1C	-2%	3%	1%	-34%	14%
C=C1CCN(C(Cc2ccccc2)C(=O)O)S(=O)(=O)c2ccccc21 (stereo not drawn)	.	-2%	.	-7%	.
CCOC(=O)C1(Cc2cccc(OC)c2)CCN(Cc2ccc(C)s2)CC1	3%	-15%	?	-5%	10µM*
Cc1[nH]c2ccccc2c1CCNC(=O)c1ccc2c(c1[N+](=O)[O-])C(=O)c1ccccc1C2=O	-32%	?	-20%	10µM*	-24%
CCn1cc(C2=NCC(C)O2)c2ccccc21 (stereo not drawn)	12%	?	-3%	18µM*	0%
CCN1CNC(=S)N(c2ccccc2C)C1	-5%	5%	-3%	-38%	5%
CCC(C)Sc1ccc(-c2nc3cc(C)ccn3c2NC2CCCCC2)cc1 (stereo not drawn)	0%	.	6%	.	10µM*!
Cc1ccc(C2=CC(c3ccc(Cl)cc3)n3nc(-c4ccc(C)cc4)nc3N2)cc1 (stereo not drawn)	.	.	35%	.	2.2µM*
CC(C)(C)c1ccc(NC(=S)NCCc2ccccn2)cc1	1%	?	?	0.5µM*	?
CC/C=C\CC[C@H](OC(=O)c1ccc(Br)cc1)C1=CCCCC1=O	.	0%[10 µM]	.	-1%[10 µM]	.
COCCN(C(=O)COC(=O)c1ccccc1Nc1ccccc1)c1c(N)n(Cc2ccccc2)c(=O)[nH]c1=O	8%	.	-14%	.	13µM*
Nc1cc(=O)nc(SCC(=O)Nc2cccc(Cl)c2)n1CCc1ccccc1	-1%	.	-4%	.	18%
Cc1cccc(NC(=O)c2oc3ccccc3c2NC(=O)c2cc(=O)c3ccc(C)cc3o2)c1	.	.	18%	.	12%
CCOC(=O)c1c(-c2ccc(C)cc2)csc1NC(=S)NC(=O)c1ccccc1	-11%	2.8µM*	-8%	3.2µM*	?
Cc1cccc(N2CCN(C(=O)c3ccc4c(c3)OCCO4)CC2)c1C	0%	-16%	14%[7.66 µM]	15%	-29%[7.66 µM]
C/C(=N\NC(=O)c1ccccc1O)c1c(O)cc(C)oc1=O	1%	2.5µM*	-9%	0.89µM*	5%
SMILES	GLP1R ag	Gal4-VP16 FLuc	HEK293 tox	RORgamma inh	GLP-1R inv ag
COC(=O)CNC(c1ccccc1)c1cc(Br)ccc1NC(=O)CNC(=O)OCc1ccccc1 (stereo not drawn)	-4%	-16%	?	36%	?
O=C(CN1CCCCC1)Nc1cccc(Cl)c1	-1%	-1%	-11%	24%	10%
CCn1c(C)cc(C(=O)CN2C(=O)c3ccccc3S2(=O)=O)c1C	-59%	.	-18%	.	?
CC(C(=O)N(C)C1CCS(=O)(=O)C1)N1C(=O)/C(=C/c2ccc(F)cc2)SC1=S (stereo not drawn)	-1%	16µM*	0%	-7%	?
CC(C)(C)c1ccc(OCC(O)CN2CCN(C(=O)c3ccccc3)CC2)cc1 (stereo not drawn)	6%	.	-11%	.	10µM*
C=CCn1c(-c2cc(-c3ccccc3)sc2N)n[nH]c1=S	20%	10µM*	?	2.2µM*	-2%
Cc1ccc(/C=C2\SC(=S)N(CC3CCCO3)C2=O)o1 (stereo not drawn)	1%	?	?	13µM*	?
Cc1ccc(N2C(=O)N3[C@H](c4ccc(F)cc4)[C@@H]4C(=O)N(C5CCCCC5)C(=O)[C@@H]4[C@]3(C)C2=O)cc1	-3%	-6%	-31%	39%	10µM*
Cc1c(NC(=S)N/N=C/c2ccc([N+](=O)[O-])cc2O)c(=O)n(-c2ccccc2)n1C	5%	3%	-28%	-2%	-23%
Cc1ccc(Nc2nc3ccccc3o2)cc1F	2%	15%	-18%	?	?
O=[N+]([O-])CC(c1ccc(F)cc1)c1c[nH]c2ccccc12 (stereo not drawn)	3%	-16%	-26%	-6%	7.1µM*
Cc1nc(/C(N)=N/OC(=O)c2c(-c3ccccc3Cl)noc2C)cs1	5%	-27%	0%	25%	?
CCn1c(=S)[nH]c2ccccc21	-8%	?	-11%	?	3%
C=CCn1c(SCC(=O)NC2CCCC2)nnc1-c1ccccn1	1%	-4%	1%	5.6µM*	11%
COc1cccc(-c2oc3ccccc3c(=O)c2O)c1	.	7.9µM*	.	6.3µM*	.
CCCCC(=O)NNC(=S)NC(=O)CCC	-12%	?	0%	10µM*	6%
CC1(C)CC(C)(c2ccc(O)cc2O)N(c2cccc(Cl)c2)C(=S)N1 (stereo not drawn)	-1%	-8%	-20%	?	-14%
CCOC(=O)c1nnc(-c2ccccc2)nc1Sc1ccccc1Cl	-9%	?	?	-12%	?
Cc1cc(C)nc(-n2nc(C)c(Br)c2Nc2ccc(Br)cc2)n1	1%	0.89µM*	5.6µM*	?	?
COC(=O)Cn1c(=NC(=O)c2cc(-c3cccs3)nc3ccccc23)sc2cc(S(N)(=O)=O)ccc21	-26%	?	30%	-19%	0%
O=C(NCCOc1ccccc1)O[C@@H]1C(=O)c2cc(Br)ccc2O[C@H]1c1ccc2c(c1)OCO2	.	3%	.	5%	.
CCOC(=O)c1cc(-c2ccccc2)n(CC(=O)Nc2ccc(CC)cc2)c1C	.	.	15%	.	-7%
COc1c(C=O)c(=O)[nH]c2c(OC)cccc12	.	-7%	.	5%	.
COc1ccccc1N1CCN(CCCNC(=O)c2cnn(-c3ccccc3)c2C2CCN(C(=O)OC(C)(C)C)CC2)CC1	.	.	-11%	.	?
O=[N+]([O-])c1ccccc1C=NNC(=S)NN=Cc1ccccc1[N+](=O)[O-]	13%	.	?	.	?
COC(=O)c1cc(Sc2cccc(Cl)c2Cl)ccn1	11%	11µM*	-3%	?	?

Screening data: PubChem, National Center for Advancing Translational Sciences (NCATS)
